Source: the supplement of paper PMC10849652
The full data set covers some 7,900 targets. This sample favours those with a hit. About 0.6% of all pairs of compound and target were hits.

Experiments:
Test in all cases: log2 fold change, soluble protein after heating vs DMSO (PISA); higher = thermal stabilisation; K562 cells, 10 uM, 30 min; active = over 0.2 and 3.5 SD of the protein, either way, in both replicates (recomputed)
[1] = compound: COC1=CC=C(C=C1)CN2C=CC3=C2C=C(C=C3)C(=O)NO
In short: (§1)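 Quantification of soluble protein used TMTpro 16plex LC-MS/MS, with channel sums equalised. Samples were the supernatant after 21,000xg for 90 min of pooled aliquots from K562 cells (2×10^6 cells/mL) treated with 10 μM compound for 30 min, heated for 3 min over 48°C-58°C, and extracted in PBS with 0.5% NP-40 at 4°C. Values, from duplicates, describe thermal stability against control samples on a log2 fold-change scale.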

filanesib = compound: CON(C)C(=O)N1N=C(c2cc(F)ccc2F)S[C@@]1(CCCN)c1ccccc1 [filanesib]
In short: as §1

zotarolimus = compound: CO[C@H]1C[C@@H]2CC[C@@H](C)[C@@](O)(O2)C(=O)C(=O)N2CCCC[C@H]2C(=O)O[C@H]([C@H](C)C[C@@H]2CC[C@H](n3cnnn3)[C@H](OC)C2)CC(=O)[C@H](C)/C=C(\C)[C@@H](O)[C@@H](OC)C(=O)[C@H](C)C[C@H](C)/C=C/C=C/C=C/1C [zotarolimus]
In short: as §1

idasanutlin = compound: COc1cc(C(=O)O)ccc1NC(=O)[C@@H]1N[C@@H](CC(C)(C)C)[C@](C#N)(c2ccc(Cl)cc2F)[C@H]1c1cccc(Cl)c1F [idasanutlin]
In short: as §1

alisertib = compound: COc1cc(Nc2ncc3c(n2)-c2ccc(Cl)cc2C(c2c(F)cccc2OC)=NC3)ccc1C(=O)O [alisertib]
In short: as §1

[2] = compound: COc1cc2nc(-c3cc(F)ccc3O)nc(N[C@@H]3CNC[C@H]3C(C)(C)O)c2cc1OC
In short: as §1

gefitinib = compound: COc1cc2ncnc(Nc3ccc(F)c(Cl)c3)c2cc1OCCCN1CCOCC1 [gefitinib]
In short: as §1

[3] = compound: COc1cccc2cc(-c3nc([C@H]4CC[C@H](C(=O)O)CC4)n4ncnc(N)c34)[nH]c12
In short: as §1

lapatinib = compound: CS(=O)(=O)CCNCc1ccc(-c2ccc3ncnc(Nc4ccc(OCc5cccc(F)c5)c(Cl)c4)c3c2)o1 [lapatinib]
In short: as §1

pictilisib = compound: CS(=O)(=O)N1CCN(Cc2cc3nc(-c4cccc5[nH]ncc45)nc(N4CCOCC4)c3s2)CC1 [pictilisib]
In short: as §1

[4] = compound: CS(=O)(=O)c1ccc(-c2cnc(N)c(C(=O)Nc3ccccc3)n2)cc1
In short: as §1

crizotinib = compound: C[C@@H](Oc1cc(-c2cnn(C3CCNCC3)c2)cnc1N)c1c(Cl)ccc(F)c1Cl [crizotinib]
In short: as §1

[5] = compound: C[C@@H]1COCCN1C2=NC(=NC(=C2)C3(CC3)S(=O)(=O)C)C4=C5C=CNC5=CC=C4
In short: as §1

[6] = compound: C[C@H](C1=CC=C(C=C1)C(=O)NC2=C3C=CNC3=NC=C2)N
In short: as §1

duvelisib = compound: C[C@H](Nc1ncnc2nc[nH]c12)c1cc2cccc(Cl)c2c(=O)n1-c1ccccc1 [duvelisib]
In short: as §1

gandotinib = compound: Cc1cc(Nc2cc(CN3CCOCC3)c3nc(C)c(Cc4ccc(Cl)cc4F)n3n2)n[nH]1 [gandotinib]
In short: as §1

tozasertib = compound: Cc1cc(Nc2cc(N3CCN(C)CC3)nc(Sc3ccc(NC(=O)C4CC4)cc3)n2)n[nH]1 [tozasertib]
In short: as §1

[7] = compound: Cc1cc(SCc2sc(-c3ccc(C(F)(F)F)cc3)nc2C)ccc1OCC(=O)O
In short: as §1

doramapimod = compound: Cc1ccc(-n2nc(C(C)(C)C)cc2NC(=O)Nc2ccc(OCCN3CCOCC3)c3ccccc23)cc1 [doramapimod]
In short: as §1

ispinesib = compound: Cc1ccc(C(=O)N(CCCN)[C@@H](c2nc3cc(Cl)ccc3c(=O)n2Cc2ccccc2)C(C)C)cc1 [ispinesib]
In short: as §1

Measured: log2 fold change

SLC4A2 (UniProt P04920)
inactive: [1] -0.088 | filanesib -0.041 | zotarolimus 0 | idasanutlin -0.002 | alisertib -0.016 | [2] 0.051 | gefitinib -0.081 | [3] -0.003 | lapatinib -0.023 | pictilisib 0.128 | [4] 0.114 | crizotinib -0.053 | [5] 0.013 | [6] 0.126 | duvelisib -0.015 | gandotinib -0.075 | tozasertib -0.069 | [7] -0.058 | doramapimod 0.07 | ispinesib -0.099

SSX2 (UniProt Q16385)
Chain of UniProt Q16385 (Q16385 whole entry, looked up): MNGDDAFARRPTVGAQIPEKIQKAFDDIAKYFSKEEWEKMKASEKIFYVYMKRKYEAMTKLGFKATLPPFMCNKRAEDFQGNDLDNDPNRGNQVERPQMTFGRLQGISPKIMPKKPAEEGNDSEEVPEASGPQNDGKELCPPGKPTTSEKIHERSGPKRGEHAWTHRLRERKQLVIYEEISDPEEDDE
inactive: [1] 0.083 | filanesib 0.009 | zotarolimus -0.014 | idasanutlin -0.021 | alisertib 0.035 | [2] 0.025 | gefitinib 0.032 | [3] 0.004 | lapatinib -0.011 | pictilisib 0.064 | [4] -0.024 | crizotinib 0.062 | [5] 0.05 | [6] 0.053 | duvelisib 0.036 | gandotinib -0.003 | tozasertib 0.031 | [7] -0.009 | doramapimod -0.043 | ispinesib -0.029

TM9SF2 (UniProt Q99805)
Chain of UniProt Q99805 (Q99805 whole entry, looked up): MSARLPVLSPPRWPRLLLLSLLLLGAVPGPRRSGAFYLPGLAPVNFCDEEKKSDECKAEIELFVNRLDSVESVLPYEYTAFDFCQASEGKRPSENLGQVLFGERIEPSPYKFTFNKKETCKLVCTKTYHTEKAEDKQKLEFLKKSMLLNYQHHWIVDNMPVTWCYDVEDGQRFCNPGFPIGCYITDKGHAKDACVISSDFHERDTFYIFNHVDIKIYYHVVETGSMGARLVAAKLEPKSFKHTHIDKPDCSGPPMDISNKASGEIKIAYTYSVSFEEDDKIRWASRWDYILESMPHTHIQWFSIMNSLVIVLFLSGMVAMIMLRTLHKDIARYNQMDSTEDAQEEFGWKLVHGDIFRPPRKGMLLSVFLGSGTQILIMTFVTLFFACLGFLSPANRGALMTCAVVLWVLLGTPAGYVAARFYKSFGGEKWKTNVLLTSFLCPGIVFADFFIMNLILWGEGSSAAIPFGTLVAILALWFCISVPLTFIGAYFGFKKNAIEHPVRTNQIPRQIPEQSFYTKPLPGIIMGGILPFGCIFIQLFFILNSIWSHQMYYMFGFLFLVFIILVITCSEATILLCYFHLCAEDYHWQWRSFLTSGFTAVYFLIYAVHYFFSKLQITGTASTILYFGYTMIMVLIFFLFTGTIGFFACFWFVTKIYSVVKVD
active: crizotinib -0.754
inactive: [1] -0.06 | filanesib -0.073 | zotarolimus 0.043 | idasanutlin -0.103 | alisertib -0.01 | [2] -0.061 | gefitinib 0.009 | [3] 0.007 | lapatinib 0.011 | pictilisib 0.085 | [4] 0.056 | [5] -0.017 | [6] -0.049 | duvelisib 0.064 | gandotinib 0.008 | tozasertib 0.028 | [7] 0 | doramapimod 0.007 | ispinesib -0.089

TBC1D15 isoform 3 (UniProt Q8TC07)
Chain of UniProt Q8TC07 (Q8TC07 whole entry, looked up): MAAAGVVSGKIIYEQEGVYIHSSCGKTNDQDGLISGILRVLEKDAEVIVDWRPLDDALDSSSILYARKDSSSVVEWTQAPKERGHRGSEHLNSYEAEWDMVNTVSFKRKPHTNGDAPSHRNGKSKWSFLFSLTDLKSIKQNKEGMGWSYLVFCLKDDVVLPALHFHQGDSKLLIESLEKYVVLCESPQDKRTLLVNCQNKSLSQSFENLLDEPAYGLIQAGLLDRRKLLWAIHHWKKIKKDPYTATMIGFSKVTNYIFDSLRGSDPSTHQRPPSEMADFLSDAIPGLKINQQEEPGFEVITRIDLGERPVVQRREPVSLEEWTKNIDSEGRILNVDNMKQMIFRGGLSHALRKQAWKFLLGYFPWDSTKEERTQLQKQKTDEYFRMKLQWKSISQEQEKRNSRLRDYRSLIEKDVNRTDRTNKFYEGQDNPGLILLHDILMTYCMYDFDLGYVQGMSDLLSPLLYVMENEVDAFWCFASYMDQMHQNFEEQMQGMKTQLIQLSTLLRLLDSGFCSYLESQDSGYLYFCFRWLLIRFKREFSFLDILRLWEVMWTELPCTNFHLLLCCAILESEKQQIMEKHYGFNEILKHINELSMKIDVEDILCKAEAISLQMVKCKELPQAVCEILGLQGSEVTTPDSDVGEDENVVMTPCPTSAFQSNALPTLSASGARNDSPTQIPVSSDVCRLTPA
inactive: [1] -0.063 | filanesib 0 | zotarolimus 0.039 | idasanutlin -0.058 | alisertib -0.052 | [2] -0.065 | gefitinib 0.015 | [3] -0.06 | lapatinib 0.032 | pictilisib -0.009 | [4] -0.012 | crizotinib -0.275 | [5] -0.032 | [6] 0.036 | duvelisib -0.031 | gandotinib -0.191 | tozasertib 0.061 | [7] 0.064 | doramapimod 0.017 | ispinesib -0.154

SRI (UniProt P30626)
Chain of UniProt P30626 (P30626 whole entry, looked up): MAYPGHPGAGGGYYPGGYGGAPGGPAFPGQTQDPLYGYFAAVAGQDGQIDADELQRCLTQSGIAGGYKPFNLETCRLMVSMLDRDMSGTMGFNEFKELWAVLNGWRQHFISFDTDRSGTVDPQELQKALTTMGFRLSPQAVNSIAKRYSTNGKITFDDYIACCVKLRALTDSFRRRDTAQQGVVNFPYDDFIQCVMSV
inactive: [1] -0.015 | filanesib 0.053 | zotarolimus 0.133 | idasanutlin -0.031 | alisertib -0.035 | [2] -0.109 | gefitinib 0.01 | [3] 0.023 | lapatinib 0.008 | pictilisib -0.04 | [4] -0.061 | crizotinib 0.082 | [5] 0.159 | [6] -0.139 | duvelisib 0.212 | gandotinib -0.03 | tozasertib 0.106 | [7] 0.066 | doramapimod -0.032
active: ispinesib 0.353

STARD3NL (UniProt O95772)
Chain of UniProt O95772 (O95772 whole entry, looked up): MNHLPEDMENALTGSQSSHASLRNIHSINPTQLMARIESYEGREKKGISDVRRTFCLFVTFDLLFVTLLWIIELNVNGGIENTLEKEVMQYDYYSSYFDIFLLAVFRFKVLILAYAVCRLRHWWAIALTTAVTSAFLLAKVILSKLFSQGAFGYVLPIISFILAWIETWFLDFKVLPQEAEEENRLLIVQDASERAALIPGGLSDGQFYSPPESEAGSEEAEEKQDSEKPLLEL
inactive: [1] -0.005 | filanesib -0.082 | zotarolimus -0.054 | idasanutlin -0.19 | alisertib -0.056 | [2] 0.095 | gefitinib 0.048 | [3] 0.075 | lapatinib -0.048 | pictilisib 0.024 | [4] -0.011 | [5] 0.055 | [6] -0.067 | duvelisib 0.111 | gandotinib -0.14 | tozasertib 0.03 | [7] -0.058 | doramapimod 0.063 | ispinesib -0.256
active: crizotinib -0.448

TAOK1 (UniProt Q7L7X3)
Chain of UniProt Q7L7X3 (Q7L7X3 whole entry, looked up): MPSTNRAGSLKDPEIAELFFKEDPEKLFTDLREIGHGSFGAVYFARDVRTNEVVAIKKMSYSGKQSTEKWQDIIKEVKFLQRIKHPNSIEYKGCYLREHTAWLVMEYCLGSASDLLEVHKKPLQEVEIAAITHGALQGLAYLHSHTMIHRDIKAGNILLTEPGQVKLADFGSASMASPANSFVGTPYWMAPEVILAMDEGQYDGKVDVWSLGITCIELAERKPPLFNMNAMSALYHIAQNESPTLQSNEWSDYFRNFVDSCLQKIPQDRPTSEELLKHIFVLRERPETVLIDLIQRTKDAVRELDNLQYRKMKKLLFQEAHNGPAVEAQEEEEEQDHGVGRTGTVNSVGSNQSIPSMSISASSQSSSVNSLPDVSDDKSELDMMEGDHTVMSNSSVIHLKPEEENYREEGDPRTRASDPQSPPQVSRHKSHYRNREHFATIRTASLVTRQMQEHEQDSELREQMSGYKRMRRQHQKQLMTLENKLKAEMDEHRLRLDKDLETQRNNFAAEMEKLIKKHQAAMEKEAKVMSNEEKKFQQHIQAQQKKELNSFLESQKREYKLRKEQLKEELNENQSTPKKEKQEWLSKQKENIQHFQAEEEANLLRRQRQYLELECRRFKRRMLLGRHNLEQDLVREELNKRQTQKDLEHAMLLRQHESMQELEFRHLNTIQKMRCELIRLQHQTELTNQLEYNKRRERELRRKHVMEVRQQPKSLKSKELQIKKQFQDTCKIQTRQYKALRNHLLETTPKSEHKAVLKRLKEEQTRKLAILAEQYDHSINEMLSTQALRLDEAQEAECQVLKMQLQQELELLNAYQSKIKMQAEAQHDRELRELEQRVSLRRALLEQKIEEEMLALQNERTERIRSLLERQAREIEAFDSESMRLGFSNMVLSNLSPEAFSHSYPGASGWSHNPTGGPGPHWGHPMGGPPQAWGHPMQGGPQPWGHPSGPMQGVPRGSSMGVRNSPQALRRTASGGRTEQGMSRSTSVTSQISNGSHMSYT
inactive: [1] -0.046 | filanesib 0.054 | zotarolimus -0.032 | idasanutlin 0.031 | alisertib 0.043 | [2] -0.088 | gefitinib 0.033 | [3] 0.011 | lapatinib 0.014 | pictilisib -0.043 | [4] -0.002 | crizotinib -0.035 | [5] 0.011 | [6] -0.08 | duvelisib -0.012 | gandotinib -0.029 | tozasertib -0.027 | [7] 0.023 | doramapimod 0.021 | ispinesib -0.001

SMARCA5 (UniProt O60264)
inactive: [1] 0.047 | filanesib 0.047 | zotarolimus 0.043 | idasanutlin 0.059 | alisertib -0.064 | [2] -0.049 | gefitinib 0.073 | [3] -0.144 | lapatinib -0.017 | pictilisib 0.004 | [4] -0.004 | crizotinib -0.073 | [5] 0.273 | [6] 0.161 | duvelisib 0.025 | gandotinib -0.045 | tozasertib 0.154 | [7] 0.127 | doramapimod -0.052 | ispinesib -0.012

TM9SF4 (UniProt Q92544)
Chain of UniProt Q92544 (Q92544 whole entry, looked up): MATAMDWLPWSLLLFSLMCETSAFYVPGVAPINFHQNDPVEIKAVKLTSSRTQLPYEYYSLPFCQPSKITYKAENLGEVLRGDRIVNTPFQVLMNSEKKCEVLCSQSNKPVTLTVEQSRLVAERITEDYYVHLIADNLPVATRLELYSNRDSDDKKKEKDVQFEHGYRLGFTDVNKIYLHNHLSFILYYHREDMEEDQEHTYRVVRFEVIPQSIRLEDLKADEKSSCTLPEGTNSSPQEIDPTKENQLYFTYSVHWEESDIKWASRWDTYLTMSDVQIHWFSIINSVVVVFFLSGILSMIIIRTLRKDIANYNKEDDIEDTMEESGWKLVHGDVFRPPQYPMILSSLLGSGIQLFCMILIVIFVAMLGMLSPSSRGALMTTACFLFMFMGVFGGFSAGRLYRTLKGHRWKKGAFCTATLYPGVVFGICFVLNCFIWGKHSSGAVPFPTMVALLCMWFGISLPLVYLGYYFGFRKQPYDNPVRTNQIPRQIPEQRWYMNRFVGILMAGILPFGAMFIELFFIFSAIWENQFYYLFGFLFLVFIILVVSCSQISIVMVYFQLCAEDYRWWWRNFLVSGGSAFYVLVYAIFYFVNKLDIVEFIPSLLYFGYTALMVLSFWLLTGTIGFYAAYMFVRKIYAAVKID
inactive: [1] 0.048 | filanesib -0.04 | zotarolimus 0.036 | idasanutlin 0.004 | alisertib -0.031 | [2] -0.023 | gefitinib 0.086 | [3] 0.004 | lapatinib 0.274 | pictilisib -0.161 | [4] -0.029 | crizotinib -0.141 | [5] 0.036 | [6] 0.04 | duvelisib -0.015 | gandotinib -0.189 | tozasertib 0.006 | [7] 0.044 | doramapimod 0.034 | ispinesib -0.143

SMAD2 (UniProt Q15796)
inactive: [1] -0.011 | filanesib 0.091 | zotarolimus 0.043 | idasanutlin 0 | alisertib 0.032 | [2] -0.016 | gefitinib 0.117 | [3] -0.032 | lapatinib 0.043 | pictilisib 0.102 | [4] 0.132 | crizotinib 0.255 | [5] -0.015 | [6] 0.012 | duvelisib 0.038 | gandotinib 0.045 | tozasertib 0.086 | [7] 0.071 | doramapimod -0.04 | ispinesib -0.019

TIMM10 (UniProt P62072)
Chain of UniProt P62072 (P62072 whole entry, looked up): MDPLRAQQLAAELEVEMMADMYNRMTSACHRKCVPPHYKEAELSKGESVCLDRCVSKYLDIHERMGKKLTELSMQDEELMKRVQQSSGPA
inactive: [1] -0.043 | filanesib -0.038 | zotarolimus -0.023 | idasanutlin -0.019 | alisertib 0.01 | [2] -0.12 | gefitinib 0.015 | [3] 0.03 | lapatinib -0.026 | pictilisib 0.008 | [4] -0.035 | crizotinib 0.051 | [5] 0.099 | [6] -0.006 | duvelisib 0.105 | gandotinib 0.052 | tozasertib 0.053 | [7] 0.027 | doramapimod 0.021 | ispinesib 0.103

TBCD (UniProt Q9BTW9)
Chain of UniProt Q9BTW9 (Q9BTW9 whole entry, looked up): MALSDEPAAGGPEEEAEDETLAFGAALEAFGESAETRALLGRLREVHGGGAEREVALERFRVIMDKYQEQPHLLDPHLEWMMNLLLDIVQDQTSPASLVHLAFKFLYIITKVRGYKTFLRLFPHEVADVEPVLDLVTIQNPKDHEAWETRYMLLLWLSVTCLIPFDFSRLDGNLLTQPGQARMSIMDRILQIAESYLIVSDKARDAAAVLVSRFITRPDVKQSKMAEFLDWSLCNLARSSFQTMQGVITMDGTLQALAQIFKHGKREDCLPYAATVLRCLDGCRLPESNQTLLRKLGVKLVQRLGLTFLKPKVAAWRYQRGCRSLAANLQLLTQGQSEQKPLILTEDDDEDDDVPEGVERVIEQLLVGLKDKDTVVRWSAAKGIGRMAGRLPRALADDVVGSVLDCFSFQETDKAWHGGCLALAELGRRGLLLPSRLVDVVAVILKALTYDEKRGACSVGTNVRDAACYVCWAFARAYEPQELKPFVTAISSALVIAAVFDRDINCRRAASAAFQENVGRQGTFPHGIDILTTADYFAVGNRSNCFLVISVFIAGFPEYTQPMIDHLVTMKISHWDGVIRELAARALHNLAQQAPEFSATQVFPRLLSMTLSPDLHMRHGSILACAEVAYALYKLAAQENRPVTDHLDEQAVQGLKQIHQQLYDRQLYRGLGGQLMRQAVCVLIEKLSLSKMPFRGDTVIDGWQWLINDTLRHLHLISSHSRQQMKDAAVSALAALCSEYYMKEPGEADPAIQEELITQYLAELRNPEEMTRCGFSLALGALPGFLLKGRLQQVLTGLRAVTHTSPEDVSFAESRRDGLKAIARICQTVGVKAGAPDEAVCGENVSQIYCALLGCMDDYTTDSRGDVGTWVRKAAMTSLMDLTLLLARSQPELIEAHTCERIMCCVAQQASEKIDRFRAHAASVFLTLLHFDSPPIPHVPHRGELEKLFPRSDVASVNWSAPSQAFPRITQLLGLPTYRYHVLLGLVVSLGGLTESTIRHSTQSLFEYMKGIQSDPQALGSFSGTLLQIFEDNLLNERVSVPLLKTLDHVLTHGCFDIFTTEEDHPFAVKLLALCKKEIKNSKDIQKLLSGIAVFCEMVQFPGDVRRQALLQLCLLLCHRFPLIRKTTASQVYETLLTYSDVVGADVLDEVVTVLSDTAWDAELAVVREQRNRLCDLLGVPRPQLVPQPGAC
inactive: [1] -0.017 | filanesib -0.063 | zotarolimus 0.049 | idasanutlin -0.091 | alisertib -0.078 | [2] -0.006 | gefitinib 0.022 | [3] 0.023 | lapatinib -0.024 | pictilisib 0.04 | [4] -0.069 | crizotinib 0.001 | [5] 0.061 | [6] -0.034 | duvelisib 0.058 | gandotinib -0.104 | tozasertib 0.041 | [7] 0.009 | doramapimod 0.004 | ispinesib -0.032

SNX1 (UniProt Q13596)
inactive: [1] -0.021 | filanesib -0.182 | zotarolimus 0.042 | idasanutlin -0.013 | alisertib -0.003 | [2] -0.063 | gefitinib -0.165 | [3] 0 | lapatinib -0.027 | pictilisib -0.205 | [4] -0.134 | crizotinib -0.247 | [5] 0.028 | [6] -0.025 | duvelisib -0.214 | tozasertib -0.054 | [7] 0.049 | doramapimod -0.009 | ispinesib -0.252
active: gandotinib -0.319

STARD9 (UniProt Q9P2P6)
inactive: [1] -0.037 | filanesib -0.028 | zotarolimus 0.098 | idasanutlin -0.035 | alisertib 0.096 | [2] 0.058 | gefitinib -0.132 | [3] -0.185 | lapatinib 0.154 | pictilisib 0.008 | [4] 0.144 | crizotinib 0.141 | [5] 0.012 | [6] 0.049 | duvelisib -0.06 | gandotinib 0.04 | tozasertib 0.013 | [7] 0.028 | doramapimod 0.074 | ispinesib -0.146

TLK1 (UniProt Q9UKI8)
inactive: [1] -0.011 | filanesib -0.021 | zotarolimus 0.019 | idasanutlin -0.009 | alisertib -0.023 | [2] -0.029 | gefitinib 0.006 | [3] 0.064 | lapatinib -0.018 | pictilisib -0.04 | [4] -0.058 | crizotinib -0.008 | [5] 0.101 | [6] -0.028 | duvelisib 0.019 | gandotinib 0.145 | tozasertib -0.004 | [7] 0.028 | doramapimod -0.023 | ispinesib 0.026

STXBP2 isoform 3 (UniProt Q15833)
inactive: [1] 0.021 | filanesib 0.001 | zotarolimus -0.043 | idasanutlin 0.043 | alisertib -0.034 | [2] 0.045 | gefitinib 0.043 | [3] -0.066 | lapatinib 0.007 | pictilisib -0.091 | [4] 0.049 | crizotinib -0.301 | [5] 0.022 | [6] 0.039 | duvelisib 0.019 | gandotinib -0.03 | tozasertib 0.03 | [7] 0.17 | doramapimod 0.152 | ispinesib -0.306
